According to PubChem BioAssay (Tox21):
A number with no mark means an inactive call. Inconclusive results are not listed. Entries that show only a call come without a potency. Active and inactive are the calls of the source. Calls follow the shape of the full dose curve.

Tests used:
[1] = target: Acetylcholinesterase (Homo sapiens) (UniProt P22303); experiment: Acetylcholinesterase (AChE) small molecule antagonists: colormetric cell-based qHTS assay (AID 1347395); also: nearly all actives have a fitted effect of over 30% in size
Method in brief: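 Homogeneous whole-cell format. SH-SY5Y cells seeded overnight, dosed with compound (30 min, 37 C, 5% CO2), then given DTNB/acetylthiocholine cocktail for 90 min at 37 C; colorimetric signal.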

[2] = target: Acetylcholinesterase (Homo sapiens) (UniProt P22303); experiment: Acetylcholinesterase (AChE) small molecule antagonists: enzyme-based qHTS assay (AID 1347397); settings: Potency: AChE enzyme activity inhibition; outcome: AChE enzyme activity inhibition; also: nearly all actives have a fitted effect of over 55% in size
Method in brief: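 Compound or DMSO vehicle was pin-transferred onto recombinant human AChE (50 mU/mL as dispensed) and left 30 min at room temperature. Acetylthiocholine with DTNB then started the reaction, read colorimetrically 10 min later.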

[3] = target: Acetylcholinesterase (Homo sapiens) (UniProt P22303); experiment: Acetylcholinesterase (AChE) small molecule antagonists: enzyme-based qHTS assay with human liver microsomes (AID 1347399); settings: Potency: qHTS inhibition; outcome: qHTS inhibition; also: nearly all actives have a fitted effect of over 60% in size
Method in brief: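 Recombinant human AChE (50 mU/mL in the enzyme mix) and human liver microsomes (0.25 mg/mL final) were preincubated with compound and NADPH (0.25 mg/mL final) for 30 min at 37 C. Acetylthiocholine/DTNB was then added; thiocholine was read colorimetrically after 10 min at room temperature.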
Potency is read from the fitted curve at half-maximal effect.

Acetylcholinesterase (Homo sapiens), sequence (P22303 whole entry, looked up): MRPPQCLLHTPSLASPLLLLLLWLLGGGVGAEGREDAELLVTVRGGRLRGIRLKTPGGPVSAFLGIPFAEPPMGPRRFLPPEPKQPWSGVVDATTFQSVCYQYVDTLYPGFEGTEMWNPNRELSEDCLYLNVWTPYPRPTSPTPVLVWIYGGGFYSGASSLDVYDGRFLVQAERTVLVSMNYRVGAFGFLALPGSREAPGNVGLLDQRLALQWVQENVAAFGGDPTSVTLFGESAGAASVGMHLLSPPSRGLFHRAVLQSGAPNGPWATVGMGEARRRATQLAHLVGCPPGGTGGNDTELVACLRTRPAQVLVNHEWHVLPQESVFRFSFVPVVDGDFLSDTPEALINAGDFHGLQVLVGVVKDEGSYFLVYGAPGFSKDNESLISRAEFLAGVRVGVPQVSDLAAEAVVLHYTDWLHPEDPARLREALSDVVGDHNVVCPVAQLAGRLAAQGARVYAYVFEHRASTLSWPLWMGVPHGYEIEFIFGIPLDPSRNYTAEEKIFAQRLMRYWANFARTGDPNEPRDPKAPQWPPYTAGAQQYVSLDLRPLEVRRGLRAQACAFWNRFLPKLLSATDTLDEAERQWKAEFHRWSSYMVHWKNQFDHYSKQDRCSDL

Compound | Potency [1] | Potency [2] | Potency [3] | outcome [1] | outcome [2] | outcome [3]
Cc1c(N)cccc1Cl | inactive | inactive | inactive |  |  | 
COc1ccc(C(=O)NCc2ccc(OCCN(C)C)cc2)cc1OC | 6.92 µM (active) | 27.5 µM (active) | inactive |  |  | 
N[C@@H]1CONC1=O | inactive | inactive | inactive |  |  | 
COCC(=O)O[C@]1(CCN(C)CCCc2nc3ccccc3[nH]2)CCc2cc(F)ccc2[C@@H]1C(C)C | inactive | inactive | inactive |  |  | 
O=C1[C@H]2CCCC[C@H]2C(=O)N1CCCCN1CCN(c2nsc3ccccc23)CC1 | inactive | inactive | inactive |  |  | 
Nc1ccc(N=Nc2ccccc2)c(N)c1 | inactive | inactive | inactive |  |  | 
FC(F)(F)C(F)(F)C(F)(F)C(F)(F)C(F)(F)C(F)(F)C(F)(F)C(F)(F)Br | inactive | inactive | inactive |  |  | 
COc1ccccc1OCCNCC(O)COc1cccc2[nH]c3ccccc3c12 (centres undefined) | inactive | inactive | inactive |  |  | 
Cc1cc(O)c2ccccc2c1O | inactive | inactive | inactive |  |  | 
COc1cc(C(C)=O)ccc1OCCCN1CCC(c2noc3cc(F)ccc23)CC1 | 19.5 µM (active) | inactive | inactive |  |  | 
CNCc1ccc(NC(=O)c2c[nH]c3c2C(=O)CCC3)cc1 | 35.6 µM (active) | inactive | inactive |  |  | 
CC(C(O)c1ccccc1)N(C)CCOC(c1ccccc1)c1ccccc1 (centres undefined) | inactive | inactive | inactive |  |  | 
CC(O)CCCCn1c(=O)c2c(ncn2C)n(C)c1=O (centres undefined) | inactive | inactive | inactive |  |  | 
CC(C(O)c1ccc(O)cc1)N1CCC(Cc2ccccc2)CC1 (centres undefined) | inactive | inactive | inactive |  |  | 
COc1cc(N)c(Cl)cc1C(=O)NC1CCN(CCCOc2ccc(F)cc2)CC1OC (centres undefined) | inactive | inactive | inactive |  |  | 
CSc1ccc2c(c1)C(N1CCN(C)CC1)Cc1ccccc1S2 (centres undefined) | inactive | inactive | inactive |  |  | 
CN(C)CCOC1=Cc2ccccc2Sc2ccc(Cl)cc21 | inactive | inactive | inactive |  |  | 
CCCCCCC(O)CO (centres undefined) | inactive | inactive | inactive |  |  | 
CCN(CC)CCc1nc(-c2ccccc2)no1 | inactive | inactive | inactive |  |  | 
CC(=O)Nc1cc(S(=O)(=O)O)cc2cc(S(=O)(=O)O)c(N=Nc3ccccc3)c(O)c12 | inactive | inactive | inactive |  |  | 
CCN(CC)CCNC(=O)COc1ccc(OC)cc1 | inactive | inactive | inactive |  |  | 
CCN(CC)CCOCCOC(=O)C1(c2ccccc2)CCCC1 | inactive | inactive | inactive |  |  | 

Compound | Potency [1] | Potency [2] | Potency [3] | outcome [1] | outcome [2] | outcome [3]
Cc1ccc(S)cc1 | inactive | inactive | inactive |  |  | 
Cc1onc(-c2c(Cl)cccc2Cl)c1C(=O)Cl | inactive | inactive | inactive |  |  | 
CC(=O)Oc1cccc(C)c1 | inactive | inactive | inactive |  |  | 
CCN(CC)CCNc1ccc(CO)c2sc3ccccc3c(=O)c12 | inactive | inactive | inactive |  |  | 
O=C(c1ccccc1)C1CCCCC1 | inactive | inactive | inactive |  |  | 
O[C@@H](CNC[C@H](O)[C@H]1CCc2cc(F)ccc2O1)[C@@H]1CCc2cc(F)ccc2O1 | inactive | inactive | inactive |  |  | 
Cc1c(I)c(=O)n(-c2ccccc2)n1C | inactive | inactive | inactive |  |  | 
O=C1CCc2cc(OCCCCc3nnnn3C3CCCCC3)ccc2N1 | 24.5 µM (active) | inactive | inactive |  |  | 
CCCCCCCCCCCCCCCC[N+](C)(C)CCN(Cc1ccc(OC)cc1)c1ncccn1 | inactive | 34.7 µM (active) | inactive |  |  | 
O=C(CCBr)N1CCN(C(=O)CCBr)CC1 | inactive | inactive | inactive |  |  | 
OC1(c2ccccc2)CCNCC1 | inactive | inactive | inactive |  |  | 
CC(C)C(=O)OCC(C)(C)C(O)C(C)C (centres undefined) | inactive | inactive | inactive |  |  | 
O=C(CCCN1CCN(c2ccc(F)cc2)CC1)NC1c2ccccc2CSc2ccccc21 (centres undefined) | inactive | inactive | inactive |  |  | 
Cc1ccc([N+](=O)[O-])cc1Cl | inactive | inactive | inactive |  |  | 
Oc1ccc(C2CNCCc3c2cc(O)c(O)c3Cl)cc1 (centres undefined) | inactive | inactive | inactive |  |  | 
O=S(=O)(O)SSS(=O)(=O)O | 71 µM (active) | 71 µM (active) | 71 µM (active) |  |  | 
Oc1ccc(C2(c3ccc(O)cc3)CC3CC2C2CCCC32)cc1 (centres undefined) | inactive | 76.5 µM (active) | inactive |  |  | 
O=C1Cc2cc(CCN3CCN(c4nsc5ccccc45)CC3)c(Cl)cc2N1 | inactive | inactive | inactive |  |  | 
COc1ccc2cc(C=O)ccc2c1 | inactive | inactive | inactive |  |  | 
CC1=C(/C=C/C(C)=C/C=C/C(C)=C/C=O)C(C)(C)CCC1 | inactive | inactive | inactive |  |  | 
Cc1cc(CCN2CCN(c3nsc4ccccc34)CC2)cc2c1NC(=O)CC2(C)C |  |  |  | inactive | inactive | inactive
